# Screening results deposited in PubChem BioAssay by National Center for Advancing Translational Sciences (NCATS).
# TDP1 cell CPT: growth inhibition of DT40 Tdp1-/-;hTDP1 cells with camptothecin (screen for TDP1 inhibitors); AID 686979; chicken DT40 Tdp1-/-;hTDP1 cells + 20 nM CPT, ATP luminescence, 48 h; 420,000 tested, 12% active; Potency, µM (series often up to 46.2 µM), inactives show at the top dose activity change, negative = growth inhibition, hits mostly inhibitors; also: potency is read from the fitted curve at half-maximal effect; nearly all actives have a fitted effect of over 55% in size
#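 Chicken DT40 Tdp1-/- cells stably complemented with human TDP1 were seeded at 400 cells/well in medium containing 20 nM camptothecin, exposed to pin-transferred compounds, and grown at 37 °C for at least 48 hr. Viability was read as ATP luminescence.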
# DT40 TDP1 no CPT: qHTS for Inhibitors of human tyrosyl-DNA phosphodiesterase 1 (TDP1): qHTS in cells in absence of CPT; DT40 Tdp1-/- hTDP1 cells, no CPT, ATP luminescence, 48 h; Potency, µM (titrated, usually from 46.2 µM), without a hit: at the highest dose activity change, negative = growth inhibition, usual class: inhibitors; AID 686978, 2013; 420,000 tested, 15% active; also: potency is read from the fitted curve at half-maximal effect; nearly all actives have a fitted effect of over 55% in size
#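 Readout: luminescence from CellTiter-Glo after 30 min in the dark at RT. Cells: DT40 Tdp1-/- with stable hTDP1, 400/well. Exposure: compounds alone, ≥48 hr, 37 °C.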
# RORg inh: inhibitors of mouse ROR gamma transcriptional activity | Drosophila S2 Gal4-RORgamma UAS-luciferase reporter, 20 h | AID 2551 | 310,000 tested, 5.4% active | P51450 | Potency, µM (doses to about 53.6 µM), inactives show top-dose activity change, negative = inhibition, most hits filed as inhibitors; also: potency is read from the fitted curve at half-maximal effect; nearly all actives have a fitted effect of over 60% in size
# Target sequence (P51450 whole entry, looked up, the tested form may be a part): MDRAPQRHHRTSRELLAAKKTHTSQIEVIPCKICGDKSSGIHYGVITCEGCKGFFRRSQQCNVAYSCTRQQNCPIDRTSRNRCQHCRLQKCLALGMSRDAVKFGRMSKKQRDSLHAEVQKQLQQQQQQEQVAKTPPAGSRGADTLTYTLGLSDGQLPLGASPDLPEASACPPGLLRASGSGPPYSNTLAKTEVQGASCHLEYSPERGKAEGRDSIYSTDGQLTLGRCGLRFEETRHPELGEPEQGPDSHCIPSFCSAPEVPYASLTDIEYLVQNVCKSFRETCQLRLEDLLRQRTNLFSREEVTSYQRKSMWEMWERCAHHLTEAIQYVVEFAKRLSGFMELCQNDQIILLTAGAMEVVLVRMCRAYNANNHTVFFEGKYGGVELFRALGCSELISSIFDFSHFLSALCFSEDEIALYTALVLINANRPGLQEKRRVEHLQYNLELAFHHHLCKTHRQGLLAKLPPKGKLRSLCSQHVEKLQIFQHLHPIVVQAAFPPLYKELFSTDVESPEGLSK
#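 A Gal4/UAS one-hybrid system in insect cells: metallothionein-promoter Gal4–ROR gamma fusion plus Photinus luciferase reporter. Copper sulfate 700 uM final, 20 hr ambient incubation, luminescent detection after 10 min with reagent.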
# VP16 counter: counter-screen for ROR gamma inhibitors: Gal4-VP16 reporter; Drosophila S2 Gal4-VP16 UAS-luciferase, luminescence, 20 h; Potency, µM (series often up to 53.6 µM), without a hit: at the top dose activity, negative = inhibition, most hits filed as inhibitors; 310,000 tested, 3.5% active; AID 2546;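 also: Gal4-VP16 expression switched on by copper sulfate through the metallothionein promoter; potency is read from the fitted curve at half-maximal effect; nearly all actives have a fitted effect of over 50% in size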
# ELG1 DNA repair: blocks ELG1-dependent DNA repair in HEK293T cells. Potency, µM (series often up to 46.1 µM), for inactives: top-dose activity change, negative = inhibition, usual class: inhibitors. HEK293T ELG1-luciferase reporter, luminescence, 16 h; DNA damage induced by 5-fluorouridine. 330,000 tested, 2.3% active; also: potency is read from the fitted curve at half-maximal effect; nearly all actives have a fitted effect of over 55% in size
#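 5-Fluorouridine DNA damage + compound/DMSO, 2,000 cells/well, 16 h, 37 °C/5% CO2. ONE-Glo, 30 min RT, luminescence. Readout = decrease in reporter signal.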
# IL-1B inflam inh: inflammasome signaling inhibition, IL-1 beta readout | activity change, % at 57.5 µM | 360,000 tested, 4.7% active | AID 743279 | THP-1 LPS/ATP IL-1B secretion, AlphaLISA, 16 h; stronger effect = lower value; in the data active = activity change below about -50%; inconclusive = mostly about -30% to -49%
#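 THP-1 cells pretreated 1 hr with compounds (up to 57.5 uM final), then stimulated with LPS (250 ng/mL final) plus ATP (1.25 mM final); secreted IL-1B measured by AlphaLISA after 16 hr, decreased signal indicating inhibition.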
# * marks the source's active call; other numbers are inactive results; ? = inconclusive; / = no result shown; ! = not confirmed by another sample; [ ] = remark or other dose. Rows were chosen to be rich in hits. Some 21% of all compounds tested hit in one or more screens of this group. Unless noted, calls follow the shape of the dose curve; as a rule, active = well fitted curve in the direction sought with a large enough effect; inconclusive = small, poorly fitted or top-dose-only effect, or another doubt; inactive = no such curve, though single readings can be large; an effect the other way counts as inactive or inconclusive. % is scaled to controls: 0 for no effect and ±100 for the full control effect.
SMILES,TDP1 cell CPT,DT40 TDP1 no CPT,RORg inh,VP16 counter,ELG1 DNA repair,IL-1B inflam inh
C=CCc1ccc(OC)cc1,3.7µM*!,?,-24%,0%,1%,23
COC(=O)c1nc(-c2ccc3c(n2)C(=O)C(N)=C(OC)C3=O)c(N)c(-c2ccc(OC)c(OC)c2O)c1C,0.46µM*,0.92µM*,-13%,4%,2.1µM*,-55*
O=c1c2ccccc2nc(/C=C/c2ccc3c(c2)OCO3)n1-c1cccc(O)c1,-20%,?,25%,-5%,16µM*,0
CC1=C2[C@@H]3OC(=O)[C@@H](C)[C@@H]3CC[C@]2(C)C=CC1=O,/,/,0%[16.9 µM],2%[17 µM],/,/
C=CC[C@]1(O)CCC2C3CCC4=CCCCC4C3CCC21C (stereo partly specified),/,/,-39%,2%,/,/
C[N+]1(CC2COC(c3ccco3)O2)CCCCC1 (stereo unspecified),1%,-3%,-1%,0%,0%,-6
CCn1c(O)c(C=Nc2ccc(N3CCOCC3)cc2)c(=O)n(CC)c1=S,?,?,?,-3%,-2%,?
CSc1nc(Cl)c(Br)c(N2CC2)n1,-22%,-19%,/,/,/,10
COc1ccc(CN2C(=O)NC(=O)/C(=C/c3ccc([N+](=O)[O-])s3)C2=O)cc1,10µM*,4.6µM*,6%,-19%,19%,10
CCc1ccc(N2C(=O)NC(=O)/C(=C/c3cccn3CCOc3ccc(C(C)CC)cc3)C2=O)cc1 (stereo unspecified),?,15µM*,0.79µM*,?,?,-28
CCN(CC)c1ccc(N=Cc2c(O)n(-c3ccccc3)c(=O)[nH]c2=O)cc1,?,?,-6%,-14%,20%,35
O=[N+]([O-])c1ccccc1-c1cc(-c2ccccc2)cc(-c2ccccc2)[n+]1Cc1ccccc1Cl,0.65µM*,0.73µM*,/,/,?,0
CC(CNC(=O)CCS(=O)(=O)c1ccc2c(c1)oc(=O)n2C)c1ccccc1 (stereo unspecified),-12%,33%,-12%,8%,5%,20
Brc1ccccc1Cn1c(-c2cncs2)nc2ccccc21,?,16µM*,6.3µM*,-8%,13%,5
O=Cc1ccc(Cl)cc1Cl,/,/,-4%,8%,/,/
CC1CN(c2ccccn2)C(C)CN1C(=O)C(O)(c1ccccc1)c1ccccc1 (stereo unspecified),29µM*,23µM*,/,/,/,4
COc1cccc(NP(=O)(Oc2ccc(Cl)cc2)Oc2ccc(Cl)cc2)c1,?,23µM*,?,?,21µM*,?
C[C@H]1CC[C@@H]2[C@@H](C)C(=O)O[C@H]3O[C@@]4(C)CC[C@H]1[C@@]32OO4,/,/,-21%[16.9 µM],-5%[17 µM],/,/
CCCCCCCCCCCCCCCCOC[C@@H](COP(=O)([O-])OCC[N+](C)(C)C)OC(C)=O,?,?,17%,-5%,/,/
C[C@@H]([C@H](O)c1ccccc1)N(C)C,2%,-10%,/,/,/,/
Cc1cc(C)cc(OCCOc2cccc(C=C3C(=O)NC(=O)NC3=O)c2)c1,18µM*,?,-45%,-22%,-7%,14
CCc1ccccc1NC(=O)C(CC)Oc1ccccc1-c1nnc(-c2ccccc2)o1 (stereo unspecified),5.8µM*,5.2µM*,/,/,/,/
C[N+](C)(C)CC1CCCC(C[N+](C)(C)C)C1=O (stereo unspecified),0.041µM*,0.058µM*,/,/,/,-23
CC(C)CCOP(=O)(c1ccc(N(C)C)cc1)C(O)c1c(Cl)cccc1Cl (stereo unspecified),?,16µM*,32%,1%,-4%,-17
